Structures can show the parent of a compound that is named as a salt.
Assays:
[1] = test system: S. cerevisiae SK1 pCDA2-eGFP (USY613), sporulating; experiment: CDA2-GFP sporulation assay sensitivity score (z-score vs DMSO controls); higher = stronger inhibition of sporulation, active = hit call of the paper;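 note: active if sensitivity score above 5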
[2] = test system: S. cerevisiae AD1-9 (efflux-pump deficient), vegetative growth in YPD; experiment: growth sensitivity score (doubling time z-score vs DMSO controls); higher = slower growth, strongly negative scores also mark growth inhibition (complete suppression), active = hit call of the paper
Outline: (§1)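 Optical density of Saccharomyces cerevisiae cultures in microtiter plates was followed every 15 min for 24 hours after seeding at an OD600 of 0.065. Eight solvent-only wells were run per experiment. Growth sensitivity scores were found by subtracting the solvent-only mean from the compound mean and dividing by the solvent-only standard deviation.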

[3] = test system: S. cerevisiae BY4741 (wild-type), vegetative growth in YPD; experiment: as above
Outline: as §1

Row | SMILES | CDA2-GFP sporulation assay sensitivity score [1] | growth sensitivity score [2] | growth sensitivity score [3]
1 | O=C(O[C@H]1[C@H](Oc2ccccc2COC(=O)C2(O)C=CCCC2=O)O[C@H](CO)[C@@H](O)[C@@H]1O)c1ccccc1 (stereo partly specified) [Tremulacin] (stock concentration (mM, diluted 1:100): 10) | 3.04 (inactive) | -1.16 (inactive) | -0.72 (inactive)
2 | CCn1cc(C(=O)O)c(=O)c2cc(F)c(N3CCN(C)CC3)cc21 [Pefloxacin mesylate] (stock concentration (mM, diluted 1:100): 7.9) | -0.85 (inactive) | 3.65 (active) | -1.1 (inactive)
3 | COc1cc(OC)c(C(=O)CCCN2CCCC2)c(OC)c1 [Buflomedil hydrochloride] (stock concentration (mM, diluted 1:100): 8.9) | -0.24 (inactive) | 0.38 (inactive) | 2.01 (active)
4 | COc1cc(CNC(=O)CCCC/C=C/C(C)C)ccc1O [Capsaicin] (stock concentration (mM, diluted 1:100): 10) | -1.12 (inactive) | 25.8 (active) | 3.2 (active)
5 | CN(C)CCCSc1ccccc1NC(=O)/C=C/c1ccccc1 [Cinanserin] (stock concentration (mM, diluted 1:100): 10) | 1.28 (inactive) | 41.8 (active) | 1.35 (inactive)
6 | Clc1ccccc1CN1CCc2sccc2C1 [Ticlopidine hydrochloride] (stock concentration (mM, diluted 1:100): 8.7) | 2.24 (inactive) | 1.32 (inactive) | 0.36 (inactive)
7 | O=C1C(c2c(O)[nH]c3ccccc23)=Nc2ccccc21 [Indarubicin] (stock concentration (mM, diluted 1:100): 10) | 9.61 (inactive) | -1.23 (inactive) | -1.62 (inactive)
8 | N#Cc1ccc(C(c2ccc(C#N)cc2)n2cncn2)cc1 [Letrozol] (stock concentration (mM, diluted 1:100): 10) | 1.08 (inactive) | 20.4 (active) | -0.45 (inactive)
9 | Cn1c(NCCN(CCO)CCCc2ccc([N+](=O)[O-])cc2)cc(=O)n(C)c1=O [Nifekalant hydrochloride] (stock concentration (mM, diluted 1:100): 9.2) | 0.47 (inactive) | 0.65 (inactive) | -0.07 (inactive)
10 | CN(C)CCC[C@@]1(c2ccc(F)cc2)OCc2cc(C#N)ccc21 [Escitalopram oxalate] (stock concentration (mM, diluted 1:100): 7.9) | 0.99 (inactive) | -1.47 (inactive) | 0.93 (inactive)
11 | C[C@H]1[C@H](OC(=O)CCC(=O)O)O[C@@H]2O[C@@]3(C)CC[C@H]4[C@H](C)CC[C@@H]1[C@@]24OO3 [Artesunate] (stock concentration (mM, diluted 1:100): 10) | 0.74 (inactive) | 23.2 (active) | 2.81 (active)
12 | CCC1=C(C)CN(C(=O)NCCc2ccc(S(=O)(=O)NC(=O)N[C@H]3CC[C@H](C)CC3)cc2)C1=O [Glimepiride] (stock concentration (mM, diluted 1:100): 7.7) | 0.5 (inactive) | 1.1 (inactive) | -0.03 (inactive)
13 | O=c1[nH]c(=O)n(C2CCCO2)cc1F (stereo unspecified) [Ftorafur] (stock concentration (mM, diluted 1:100): 10) | 0.02 (inactive) | -0.92 (inactive) | 0.14 (inactive)
14 | O=C(NCCN1CCOCC1)c1ccc(Cl)cc1 [Moclobemide] (stock concentration (mM, diluted 1:100): 10) | 0.72 (inactive) | 0.15 (inactive) | -0.18 (inactive)
15 | CCCCc1nc(Cl)c(CO)n1Cc1ccc(-c2ccccc2-c2nnn[nH]2)cc1 [Losartan potassium] (stock concentration (mM, diluted 1:100): 9.2) | -0.41 (inactive) | -1.21 (inactive) | -0.26 (inactive)
16 | CN1C2CCCC1CC(NC(=O)c1nn(C)c3ccccc13)C2 (stereo unspecified) [Granisetron hydrochloride] (stock concentration (mM, diluted 1:100): 9) | 2.25 (inactive) | -1.22 (inactive) | -0.57 (inactive)
17 | COc1ccnc(C[S+]([O-])c2nc3cc(OC(F)F)ccc3[nH]2)c1OC (stereo unspecified) [Pantoprazole sodium] (stock concentration (mM, diluted 1:100): 10) | 0.75 (inactive) | -2.1 | -0.44 (inactive)

From the supplement of paper PMC3414501
